PubChem BioAssay (NCI)
The panel holds about 83,000 compounds, 20% with a hit somewhere; the sample as a whole holds those more often.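 Percent growth is the endpoint: 0 to 100 indicates growth inhibition (40 means 60% inhibition), 0 means no net growth, and negative values indicate cell death.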 Unmarked numbers belong to inactive results. Activity calls are given as the source filed them. Rule for the calls: active = growth percent below 10; inactive = the rest.

What was measured:
Experiment in all cases: NCI-60 one-dose screen, 48 h (100 = growth as untreated, 0 = no growth, -100 = all killed)
Conditions in all cases: 10 µM unless noted
HCT-15 colon = tested on: HCT-15 colon
HT29 colon = tested on: HT29 colon
SNB-75 CNS = tested on: SNB-75 CNS
SNB-19 CNS = tested on: SNB-19 CNS
U251 CNS = tested on: U251 CNS
PC-3 prostate = tested on: PC-3 prostate
SK-MEL-5 melanoma = tested on: SK-MEL-5 melanoma
UACC-62 melanoma = tested on: UACC-62 melanoma
LOX IMVI melanoma = tested on: LOX IMVI melanoma
SK-MEL-28 melanoma = tested on: SK-MEL-28 melanoma

Compound | growth (HCT-15 colon) | growth (HT29 colon) | growth (SNB-75 CNS) | growth (SNB-19 CNS) | growth (U251 CNS) | growth (PC-3 prostate) | growth (SK-MEL-5 melanoma) | growth (UACC-62 melanoma) | growth (LOX IMVI melanoma) | growth (SK-MEL-28 melanoma)
CC(=O)Nc1ccc(C(=O)/C=C/c2ccccc2)cc1 | 77.3% | 44.6% | 75.9% | 80.5% | 76.3% | 84.3% | 91.5% | 90% | 61.8% | 93.4%
CCCCOC(=O)c1ccc(NC(=O)C(C)N2CCOCC2)cc1 (stereo not given) | 108% | 79.5% | 107% | 99.5% | 93.2% | 72.7% | 104% | 95.1% | 101% | 112%
C=C(C=O)[C@@H]1CC=C(C=O)CC1 | -12% (active) | 13.2% | 32.9% | 55% | -8.31% (active) | 15.3% | -41.1% (active) | -21.6% (active) | -0.188% (active) | -43.3% (active)
NC(N)=N/N=C(/c1ccccc1)c1ccccc1F | 22% | 8.59% (active) | 7.44% (active) | 30.9% | 24.2% | 14.1% | 15.8% | 20.2% | 46.3% | 63.4%
CN1CCN(C2=C(Cl)C(=O)c3ccccc3C2=O)CC1 | 33% | 66.7% | 90.9% | 93.1% | 87% | 60.5% | 26.8% | 32.9% | 11.4% | 73.8%
N=C(N)c1ccc(-c2ccc(-c3ccc(Cl)cc3Cl)o2)nc1 | 2.86% (active) | -23.8% (active) | -20% (active) | 48.6% | -37.3% (active) | 56.2% | 87% | 101% | -82.6% (active) | 80.9%
Cc1cc(-c2noc(C(F)(F)F)n2)ccc1N1CCN(c2cc(C(=O)N(C)C)no2)CC1 | 70.3% | 78.3% | 73% | 64.1% | 71.9% | 56.8% | 2.91% (active) | 62.1% | 62.4% | 84.8%
CNC(=O)c1cc(Oc2ccc3nc(Nc4cc(Cl)cc(Cl)c4)ccc3c2)ccn1 | 41.4% | 15.3% | 70.2% | 75.2% | 58.2% | 40.3% | 51.8% | 44.7% | 45.9% | 61.4%
O=c1ccn(C2OC(F)(CO)C(O)C2F)c(=O)[nH]1 (stereo not given) | 103% | 94.5% | 95.9% | 105% | 94.8% | 93.1% | 108% | 103% | 97.3% | 109%
C=C1C(=O)O[C@H]2[C@H]1CC/C(COC(=O)NCc1ccc(Cn3c(=O)sn(CCCCl)c3=O)cc1)=C\CC[C@@]1(C)O[C@@H]21 | 8.02% (active) | -30.2% (active) | 70.2% | 76.1% | 57.7% | 67.1% | 42.5% | 26.8% | -48.2% (active) | 28.1%
CNC=O | 99.3% | 92.6% | 86.8% | 97.5% | 100% | 98.1% | 59.9% | 96.2% | 97.1% | 96.6%
CCCCCOC(=O)c1cccc(NC(=O)CN(CC)CC)c1 | 107% | 79.6% | 103% | 106% | 103% | 77.1% | 105% | 103% | 101% | 108%
CN1CCN(C(=O)[C@]23CCC(C)(C)C[C@@H]2C2=CC[C@@H]4[C@@]5(C)Cc6c([nH]c7ccccc67)C(C)(C)[C@@H]5CC[C@@]4(C)[C@]2(C)CC3)CC1 | 81.5% | 71.3% | 56.6% | 91.8% | 78.3% | 64.8% | 94% | 95.9% | 77.4% | 89.6%
CCOC(=O)N1CCc2c(sc3c2C(=O)N[C@H](c2ccc(OC)cc2)N3)C1 | 106% | 86.2% | 91.7% | 90% | 96.7% | 89.1% | 99.1% | 91.8% | 101% | 109%
CN(C)c1cnccn1 | 87.6% | 104% | 96.6% | 101% | 78.4% | 88.6% | 96.1% | 98.6% | 84.3% | 103%
COc1cc2c(cc1OC)-c1ccc3cc4c(cc3c1N(CCCN(C)C)C2)OCO4 | 52% | 11.5% | 44.1% | 25.3% | 18.2% | 23% | 43.9% | 44% | 19.5% | 58.8%
Oc1ccccc1-c1nc2ccccn2c1NCCN1CCOCC1 | 99.4% | 93.8% | 80.2% | 99.7% | 97% | 87.4% | 98.7% | 95.3% | 94.4% | 94.4%
Cc1[nH]c(-c2nc3ccccc3[nH]2)c(C)c1C(=O)N1CCc2sccc2C1 | 90% | 96% | 78.6% | 89.4% | 97.9% | 87.3% | 88.8% | 87.8% | 93.3% | 94.5%
O=C(Nc1ccccc1Cl)OCCN1CCOCC1 | 102% | 75.9% | 111% | 103% | 103% | 77.5% | 108% | 101% | 102% | 110%
Cc1ccc2c(n1)C(=O)C(Oc1ccc(F)cc1)=CC2=O | 81.8% | 108% | 83% | 110% | 95.3% | 98.9% | 91.4% | 99.7% | 88.5% | 113%
CC(C)(C)CC(C)(C)Nc1c(-c2ccc(-c3ccccc3)cc2)nc2cnccn12 | 84.5% | 30.5% | 88.7% | 94.3% | 59.7% | 65.4% | 101% | 75.9% | 97.2% | 100%
Oc1[nH]c2ccccc2c1/C=c1/cc2c(c(-c3ccc(F)cc3)n1)=Nc1ccccc1-2 | -18.1% (active) | -41.7% (active) | -2.31% (active) | 25.2% | -57.8% (active) | -14.8% (active) | -38.9% (active) | -56% (active) | -58.1% (active) | -47.3% (active)
COc1cc2oc(-c3cccc(C(=O)Nc4ccc(C)cc4)c3)cc(=O)c2c(OC)c1OC | 17.6% | 11.2% | 45.5% | 67.9% | 42.1% | 45% | -60.3% (active) | -33.8% (active) | -7.81% (active) | 7.12% (active)
[2H]c1nc(Nc2ncc(F)c(-c3cc(F)c4nc(C)n(C(C)C)c4c3)n2)c([2H])c([2H])c1CN1CCN(C([2H])([2H])C([2H])([2H])[2H])CC1 | 39.8% | 34.6% | 33.9% | 65.5% | 42.2% | 44.2% | 41.8% | 73.3% | 39.1% | 70.3%
O=C(CCl)N1c2cccc3cccc(c23)N(C(=O)CCl)C1c1cn(-c2ccccc2)nc1-c1cccc([N+](=O)[O-])c1 | 85.6% | 44.9% | 85.1% | 97.3% | 85% | 97.1% | 98.9% | 86.8% | 26.6% | 106%
O=C(CC12CC3CC(CC(C3)C1)C2)NCCOCCOCCNC(=O)c1cc2c(o1)C(=O)c1ccccc1C2=O | -80.2% (active) | 3.08% (active) | -99% (active) | -16.3% (active) | -87.8% (active) | 4.8% (active) | -97.5% (active) | -94.9% (active) | -95.1% (active) | -73.5% (active)
